High-throughput results deposited in PubChem BioAssay by National Center for Advancing Translational Sciences (NCATS).
TDP1 block – qHTS Assay for Inhibitors of Tyrosyl-DNA Phosphodiesterase (TDP1); Tyrosyl-DNA phosphodiesterase 1 (Homo sapiens), Q9NUW8; 0.28% of 350,000 active; Potency, µM (series often up to 130 µM), inactives show top-dose activity change, negative = inhibition, actives largely listed as inhibitors; recombinant TDP1, AlphaScreen DNA substrate cleavage; also: potency is read from the fitted curve at half-maximal effect; % is scaled to controls: 0 for no effect and ±100 for the full control effect; nearly all actives have a fitted effect of over 40% in size
Target sequence (Q9NUW8 whole entry, looked up): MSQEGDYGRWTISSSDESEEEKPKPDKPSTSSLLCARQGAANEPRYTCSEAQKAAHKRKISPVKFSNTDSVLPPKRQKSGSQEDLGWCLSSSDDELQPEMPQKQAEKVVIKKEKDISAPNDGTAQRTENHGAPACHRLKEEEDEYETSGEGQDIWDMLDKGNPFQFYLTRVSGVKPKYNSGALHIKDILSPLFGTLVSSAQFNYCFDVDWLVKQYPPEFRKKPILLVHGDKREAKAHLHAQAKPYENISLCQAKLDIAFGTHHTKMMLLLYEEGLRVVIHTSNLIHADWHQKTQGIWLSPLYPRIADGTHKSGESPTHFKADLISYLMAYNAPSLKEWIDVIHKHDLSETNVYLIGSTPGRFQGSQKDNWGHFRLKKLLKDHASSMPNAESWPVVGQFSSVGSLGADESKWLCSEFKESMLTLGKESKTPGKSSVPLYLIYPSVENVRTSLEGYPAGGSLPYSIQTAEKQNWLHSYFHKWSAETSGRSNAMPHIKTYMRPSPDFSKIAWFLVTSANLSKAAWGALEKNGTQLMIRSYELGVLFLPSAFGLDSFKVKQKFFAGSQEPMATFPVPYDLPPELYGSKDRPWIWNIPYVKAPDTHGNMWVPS
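Signal: AlphaScreen proximity between streptavidin donor and anti-FITC acceptor beads on intact substrate. Reaction: Tdp1 1 nM, substrate 15 nM final, 5 min RT after 15 min compound preincubation.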
DT40 TDP1 no CPT – qHTS for Inhibitors of human tyrosyl-DNA phosphodiesterase 1 (TDP1): qHTS in cells in absence of CPT | DT40 Tdp1-/- hTDP1 cells, no CPT, ATP luminescence, 48 h | Potency, µM (top dose mostly 46.2 µM), for inactives: at the highest dose activity change, negative = growth inhibition, actives largely listed as inhibitors | 15% of 420,000 active | AID 686978, 2013; also: potency is read from the fitted curve at half-maximal effect; % is scaled to controls: 0 for no effect and ±100 for the full control effect; nearly all actives have a fitted effect of over 55% in size
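Luminescent ATP content (CellTiter-Glo) served as the growth readout. Knockout chicken DT40 cells expressing human TDP1 were exposed to compounds without camptothecin for a minimum 48 hr at 37 °C.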
miR-21 act – qHTS Assay for Modulators of miRNAs and/orActivators of miR-21; HeLa miR-21 FLuc reporter, luciferase, 48 h; Potency, µM (top dose mostly 38.3 µM), without a hit: top-dose activity change, positive = activation, most hits filed as activators; 340,000 tested, under 10 active;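 also: % of control where 0% means no effect; miR-21 action dims this reporter so a rising signal means less miR-21 action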
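Luminescence from a firefly luciferase reporter carrying a miR-21 binding site downstream, stably expressed under a CMV promoter in HeLa cells that make miR-21 endogenously, reports miRNA modulation after 48 h compound exposure up to approximately 40uM final.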
TDP1 cell CPT – qHTS for Inhibitors of human tyrosyl-DNA phosphodiesterase 1 (TDP1): qHTS in cells in presence of CPT | 12% of 420,000 active | chicken DT40 Tdp1-/-;hTDP1 cells + 20 nM CPT, ATP luminescence, 48 h | AID 686979, 2013 | Potency, µM (highest dose often 46.2 µM), without a hit: at the highest dose activity change, negative = growth inhibition, most hits filed as inhibitors; also: potency is read from the fitted curve at half-maximal effect; % is scaled to controls: 0 for no effect and ±100 for the full control effect; nearly all actives have a fitted effect of over 55% in size
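Chicken DT40 Tdp1-/- cells complemented with human TDP1, 400 cells/well, exposed to compounds plus 20 nM camptothecin for at least 48 h at 37 C; viability read as ATP content by CellTiter-Glo luminescence.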
uPA surface inh – qHTS for Inhibitors of Cell Surface uPA Generation. cell surface uPA generation assay, qHTS. Potency, µM (doses to about 38.3 µM), without a hit: at the highest dose activity change, negative = inhibition, usual class: inhibitors. 0.31% of 330,000 active. AID 540303, 2011; active = well fitted inhibition curve with a large enough effect; inconclusive = small, poorly fitted or top-dose-only effect; inactive = no such curve, though single readings can be large or run the other way; tested in mouse RAW 264.7 cells; also: potency is read from the fitted curve at half-maximal effect; % is scaled to controls: 0 for no effect and ±100 for the full control effect; nearly all actives have a fitted effect of over 55% in size
Numbers without * were called inactive; ? = inconclusive; . = no result shown; ! = repeats disagree; [ ] = dose if it differs, or a comment. Shown are actives, neighbours in structure and some others; about 16% of the full set was active somewhere. Unless noted, calls follow the shape of the dose curve; as a rule, active = well fitted curve in the direction sought with a large enough effect; inconclusive = small, poorly fitted or top-dose-only effect, or another doubt; inactive = no such curve, though single readings can be large; an effect the other way counts as inactive or inconclusive.

SMILES | TDP1 block | DT40 TDP1 no CPT | miR-21 act | TDP1 cell CPT | uPA surface inh
O=C1Nc2ccccc2SC(c2ccccc2)C1O (centres undefined) | ? | ? | -10.5% | 23.1µM* | -4.0%
Oc1c(C2=NCCNC(C(F)(F)F)=C2)ccc2ccccc12 | 13.5% | -24.0% | -72.9% | -8.3% | 4.6%
Cc1ccc(N(C(=O)C2CCC(=O)N2)C2(C(=O)NC3CCCCC3)CCCCC2)cc1 (centres undefined) | 6.2% | 0.6% | -2.2% | -1.6% | -5.4%
CCOc1ccc(C(=O)OC2CCCN(C)C2)cc1 (centres undefined) | 3.7% | 1.5% | -7.5% | -3.2% | 1.6%
Cc1cc(N)n2ncc(-c3cccc(Br)c3)c2n1 | 0.0% | -20.3% | -67.2% | -7.2% | -11.9%
Cc1cc(C(=O)Nn2c(-c3ccc(Br)cc3)nc3ccccc3c2=O)ccc1[N+](=O)[O-] | 5.8% | ? | 1.2% | 29.1µM* | 1.1%
Cc1ccc(S(=O)(=O)c2c(C)cc(C)[nH]c2=O)c(C)c1 | . | -21.1% | -5.7% | 4.5% | 7.5%
CCn1c(-c2cccnc2Cl)nc2cc(Cl)c(Cl)cc21 | 4.2% | ? | -51.8% | 18.4µM* | .
COc1cccc2sc3cc(C#CC4(O)CCCCC4)ccc3c(=O)c12 | 2.6% | ? | . | 7.31µM* | ?
CCCN(CCC)C(=O)c1cc2c(=O)n3cccc(C)c3nc2n1C | 0.0% | 23.1µM* | -6.1% | 16.4µM* | .
COc1cc(-c2nnc(NC(=O)c3ccc(S(=O)(=O)N4CCOCC4)cc3)o2)cc(OC)c1OC | 4.3% | . | 3.6% | . | .
CCn1ncc(-c2cc(C(=O)O)no2)c1C | -5.6% | ? | -1.6% | -33.9% | -0.4%
Cc1cc(C)n(-c2ccc3cccc(NS(C)(=O)=O)c3n2)n1 | 9.2% | 5.8µM* | -3.0% | 5.17µM* | -7.0%
COc1ccc(/C=C2\CCc3ccccc3C2=O)cc1OC | 1.0% | ? | -39.1% | ? | -7.2%
Cc1ccn2c(CNCC3OCCc4ccccc43)c(C(=O)N3CCCCCC3)nc2c1 (centres undefined) | . | ? | -2.5% | ? | -2.5%
C=CCN(C(=O)C1CC(=O)N(C2CCCC2)C1)c1nc(-c2ccc(S(C)(=O)=O)cc2)cs1 (centres undefined) | 1.4% | 14.6µM* | . | 14.6µM* | -6.6%
NC(=S)Nc1cccc2cccnc12 | 0.0% | -2.4% | 1.0% | 14.1% | -1.8%
CC(C)C[C@@H](C(=O)N[C@@H](C(=O)O)c1ccccc1)N1C(=O)N2CCc3c([nH]c4ccccc34)[C@@]2(C)C1=O | . | -14.0% | -0.6% | 1.8% | -4.2%
O=C1CCCC(O)=C1C=Nc1ccc(O)cc1 | 4.8% | 25.9µM* | -8.3% | ? | -14.5%
CN(C)c1ccc(CNC(=O)CCCn2ccc3cc(S(=O)(=O)N4CCCC4)ccc32)cc1 | 11.3% | 18.4µM* | ? | ? | .
Cc1cc(SCC(=O)N/N=C/c2ccc(O)cc2O)nc2ccccc12 | . | 4.11µM* | 9.2% | ? | -12.2%
COc1ccc(CCNC(=O)CSc2nc(-c3ccc(F)cc3)cc(C(F)(F)F)n2)cc1OC | -4.2% | ? | -3.5% | 18.4µM* | .
COc1ccccc1CNS(=O)(=O)c1ccc(Cl)s1 | 1.5%[0.0935 µM] | -29.0% | -5.7% | 1.9% | -4.5%
CC(C)CCNC(=O)CN(Cc1ccccc1)C(=O)CCC(=O)Nc1ccccn1 | 2.4% | -20.0% | -0.3% | -8.5% | -2.7%
c1ccc(C(c2ccccc2)N2CC3(CCNCC3)C2)cc1 | . | 14.6µM* | . | 20.6µM* | .
SMILES | TDP1 block | DT40 TDP1 no CPT | miR-21 act | TDP1 cell CPT | uPA surface inh
COCCn1c(C)cc(O)c(C(c2ccccc2)N2CCCCC2)c1=O (centres undefined) | 3.8% | -7.8% | -0.7% | -15.0% | .
Cc1ccc(Cc2nc3ccccc3nc2SCC(=O)N2CCN(c3ccccc3)CC2)cc1 | 5.4% | -24.2% | -2.0% | -16.3% | .
Cc1ccc(CSc2nc3cccnc3n2Cc2nc(-c3ccccc3F)oc2C)cc1 | 2.5% | 3.66µM* | 12.0% | 4.61µM* | .
CC(=O)Nc1ccc(Nc2nc(C)c([N+](=O)[O-])c(Nc3ccc(NC(C)=O)cc3)n2)cc1 | 8.1% | 6.51µM* | 2.3% | ? | -1.9%
CCOc1ccccc1C1CC(c2ccc(F)cc2)Nc2nc(N)nn21 (centres undefined) | -6.1% | ? | -14.6% | 1.16µM* | 8.6%
O=C(C[C@@H]1C/C=C\CC[C@H](Cc2ccc(F)cc2)C(=O)OC[C@@H]2CCCN2C1=O)N[C@H](CO)Cc1ccccc1 | 1.2% | 5.17µM* | . | 6.51µM* | ?
COc1ccccc1N(CC(=O)N/N=C/c1c(O)ccc2ccccc12)S(C)(=O)=O | 10.3% | 5.8µM* | 27.8% | 5.17µM* | -7.5%
CC(=O)c1cc2c(cc1NS(=O)(=O)c1ccc(C)cc1)OCCO2 | 0.0% | 20.6µM* | 18.4% | 23.1µM* | -12.2%
COc1ccc(CNC(=O)CN2CCN(C(c3ccccc3)c3ccccc3)CC2)cc1 | 6.0% | ? | 14.8% | 18.4µM* | 2.4%
CCOc1ccc(NC(=O)CN(C)C(=O)c2cccc(S(=O)(=O)N3CCN(C)CC3)c2)cc1OCC | . | 12.0% | . | 1.6% | 21.7%
COC(=O)C(C(C)=O)C(NC(=O)NCc1ccccc1)c1ccccc1 (centres undefined) | -4.8%[21 µM] | . | . | . | .
Cn1c(Sc2ccc(C(=O)O)cc2[N+](=O)[O-])nnc1-c1ccccc1 | -8.1% | ? | 4.8% | 20.6µM* | 3.0%
COc1ccc(OC)c(NC(=O)c2ccc3c(Cl)c4c(nc3c2)CCCC4)c1 | 2.3% | -7.9% | 1.8% | -15.3% | .
CCNCC(=O)N1c2ccccc2CCc2ccc(NC(=O)OCC)cc21 | . | ? | -6.5% | ? | -5.5%
CC1(C)CC(=O)c2cc(C(=O)N3CCN(CCO)CC3)c(=O)n(-c3ccc(Cl)cc3)c2C1 | 4.5% | -0.4% | -3.4% | 1.8% | 8.0%
COc1ccccc1-c1c(C)nn2c(N3CCC(C)CC3)cc(C)nc12 | . | ? | -2.9% | 0.3% | 1.3%
Cc1ncc(Cc2ccccc2)c(C2CCN(S(=O)(=O)C[C@]34CC[C@H](CC3=O)C4(C)C)CC2)n1 | . | 14.6µM* | . | ? | .
Cc1ccc(O)c(N=Nc2ccccc2)n1 | 17.3%[56.1 µM] | 16.4µM* | . | 2.91µM* | ?
CCOc1ccc2nc(NC(=O)Cc3cccs3)sc2c1 | 0.0% | ? | -51.3% | 18.4µM* | 6.6%
C#C[C@]1(OC(C)=O)CCC2C3CCC4=CC(=O)CC[C@@H]4C3CC[C@@]21C (some centres undefined) | . | 23.1µM* | 7.2% | ? | -14.0%
CC(=O)N1CCN(Cc2cc(=O)oc3cc(C)c(C)cc23)CC1 | . | 0.8% | . | -9.0% | .
O=C(NCCCN1CCOCC1)c1ccc(Br)cc1Br | 1.2% | . | -13.9% | . | .
COC(=O)c1ccccc1NC(=O)NN1CCN(C)CC1 | 6.6% | 5.6% | 3.1% | -12.4% | 5.7%
